Among the test systems are PLK2; PLK3; PLK4; PRKCD; PRKCE; PRKCH; PRKCI; PRKCQ; PRKD1; PRKD2; PRKD3; PRKG1; PRKG2; PRKX; PRP4; QSK; RAF1; RET.
What all share (conditions): concentration: 1 μM,replicates: in singlicate; n = 1
Another assay deals with T1, PRKR.
T1 construct: gene EIF2AK2

The next assay concerns T2, PYK2.
T2 construct: gene PTK2B
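Further: KINOMEscan kinase panel screen.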

For `N#Cc1cccc(C(=O)NC2CCN(c3ccnc(Nc4ccc(F)cc4)n3)C2)c1` (stereo not shown) [GSK1379708], the “%Inh” value with PLK2, in the assay with PLK3, with PLK4, with PRKCD, with PRKCE and in the assay with PRKCH was 0% in each case. Further, the “%Inh” value with PRKCI came out at 23%; in the assay on PRKCQ, 0%; in the assay with PRKD1, 0%; with PRKD2, 0%; in the assay on PRKD3 it was 0%; in the assay with PRKG1 it was 1%. Further, the “%Inh” value is 0% with PRKG2; 0% with PRKR; 14% in the assay with PRKX; 29% in the assay on PRP4; 3% in the assay on PYK2; 0% in the assay with QSK. The “%Inh” value in the assay with RAF1 came out at 2%; with RET, 18%.

Take `O=C1NCCc2[nH]c(-c3ccncc3)cc21`: the “%Inh” value in the assay on PLK2 turned out to be 37%; with PLK3, 40%; in the assay with PLK4, 30%; in the assay with PRKCD it was 27%; in the assay on PRKCE it was 59%; with PRKCH, 58%. Further, the “%Inh” value in the assay on PRKCI is 18%; in the assay with PRKCQ, 46%; with PRKD1, 72%; in the assay with PRKD2, 0%; in the assay on PRKD3, 43%; in the assay with PRKG1, 83%. Moreover, the “%Inh” value came to 99.1% with PRKG2; 9% in the assay with PRKR; 28% in the assay on PRKX; 43% in the assay on PRP4; 0% in the assay with PYK2; 0% with QSK. Moreover, the results for the “%Inh” value with RAF1 and in the assay on RET were 17% and 0%, respectively.

Consider `Cc1ccc(Nc2ccnc(Nc3ccc4c(c3)CS(=O)(=O)C4)n2)cc1O.Cl` [GW579362], for which the “%Inh” value in the assay with PLK2 was 0%; with PLK3 it was 4%; in the assay on PLK4 it was 99.7%; in the assay with PRKCD, 0%; in the assay with PRKCE it was 19%; in the assay with PRKCH, 0%. The “%Inh” value with PRKCI came to 32%; in the assay on PRKCQ, 46%; in the assay on PRKD1 it was 29%; with PRKD2, 55%; with PRKD3, 87%; in the assay on PRKG1, 0%. Moreover, the “%Inh” value with PRKG2 was determined as 0%; with PRKR, 47%; in the assay on PRKX, 0%; in the assay on PRP4 it was 84%; in the assay on PYK2, 83%; in the assay with QSK, 9%. The “%Inh” value with RAF1 was found to be 42%; in the assay with RET, 100%.

`C[C@@H]1CNc2c(sc3ccc4nc(-c5ccncc5)ccc4c23)C(=O)N1`: the “%Inh” value in the assay with PLK2 is 1%; in the assay on PLK3 it was 8%; in the assay with PLK4, 92.7%; in the assay on PRKCD it was 22%; in the assay with PRKCE, 65%; with PRKCH, 0%. Also, the “%Inh” value was determined as 0% in the assay with PRKCI; 8% with PRKCQ; 49% with PRKD1; 12% in the assay on PRKD2; 34% in the assay with PRKD3; 35% in the assay on PRKG1. For the same compound, the “%Inh” value in the assay on PRKG2 is 57%; with PRKR, 0%; in the assay with PRKX it was 34%; with PRP4, 0%; with PYK2, 3%; in the assay on QSK it was 0%. Moreover, the “%Inh” value worked out at 0% in the assay on RAF1 and 14% with RET.

For `CCn1c(-c2nonc2N)nc2cncc(CNC3CCNCC3)c21.Cl` [SB-747651], the “%Inh” value in the assay on PLK2 worked out at 0%; with PLK3, 0%; with PLK4, 0%; in the assay with PRKCD, 77%; with PRKCE, 66%; in the assay on PRKCH, 89%. Moreover, the “%Inh” value in the assay with PRKCI turned out to be 10%; with PRKCQ, 43%; with PRKD1, 0%; in the assay on PRKD2 it was 0%; in the assay on PRKD3 it was 50%; in the assay on PRKG1 it was 74%. In addition, the “%Inh” value in the assay on PRKG2 was 86%; with PRKR it was 0%; in the assay with PRKX it was 55%; in the assay with PRP4, 20%; in the assay with PYK2 it was 0%; in the assay on QSK, 1%. The figures for the “%Inh” value in the assay on RAF1 and in the assay on RET were 97.5% and 5%, respectively.

On to `O=C(NOCC1CC1)c1cc(Br)c(F)c(F)c1Nc1ccc(I)cc1Cl`, for which the “%Inh” value is on record as 0% with PLK2; 4% in the assay on PLK3; 0% with PLK4; 0% with PRKCD; 6% in the assay with PRKCE; 0% with PRKCH. The “%Inh” value amounted to 0% in the assay on PRKCI; 13% in the assay on PRKCQ; 0% in the assay with PRKD1; 11% in the assay with PRKD2; 0% in the assay with PRKD3; 0% in the assay on PRKG1. Moreover, the “%Inh” value came to 0% in the assay with PRKG2; 0% in the assay with PRKR; 0% in the assay on PRKX; 32% in the assay on PRP4; 0% in the assay with PYK2; 0% in the assay with QSK. Also, the “%Inh” value turned out to be 0% in the assay on RAF1 and 6% with RET.

`Cl.Nc1n[nH]c2cc(-c3ccccn3)ccc12` [GSK2189892]: the “%Inh” value is 0% in the assay with PLK2; 0% in the assay with PLK3; 0% in the assay on PLK4; 0% with PRKCD; 0% in the assay with PRKCE; 13% in the assay on PRKCH. Moreover, the “%Inh” value is reported as 8% with PRKCI; 7% with PRKCQ; 0% in the assay with PRKD1; 10% with PRKD2; 0% with PRKD3; 0% with PRKG1. Besides, the “%Inh” value in the assay with PRKG2 amounted to 0%; with PRKR, 0%; in the assay with PRKX, 13%; in the assay on PRP4, 24%; with PYK2, 0%; in the assay on QSK it was 0%. In addition, the “%Inh” value with RAF1 turned out to be 6%; in the assay with RET, 2%.

With `CN(c1cccc(CNc2nc(Nc3ccc4c(c3)CC(=O)N4)ncc2C(F)(F)F)c1)S(C)(=O)=O`, the “%Inh” value with PLK2 was found to be 70%; in the assay with PLK3, 69%; in the assay with PLK4, 89%; in the assay with PRKCD, 27%; with PRKCE it was 16%; in the assay on PRKCH, 0%. The “%Inh” value with PRKCI was determined as 22%; in the assay on PRKCQ it was 38%; with PRKD1, 27%; in the assay with PRKD2, 39%; in the assay with PRKD3, 28%; with PRKG1 it was 0%. In addition, the “%Inh” value with PRKG2 is recorded as 0%; with PRKR, 0%; with PRKX, 0%; with PRP4, 0%; with PYK2 it was 71%; in the assay on QSK, 0%. In addition, the “%Inh” value is on record as 0% with RAF1 and 85% in the assay with RET.

For the compound `Cn1ccc2ncnc(Oc3ccc(NC(=O)Nc4cc(C(C)(C)C)on4)c(Cl)c3)c21`, the “%Inh” value in the assay with PLK2 is on record as 4%; with PLK3 it was 7%; in the assay with PLK4, 19%; in the assay with PRKCD, 21%; in the assay on PRKCE, 0%; in the assay on PRKCH, 0%. Further, the “%Inh” value was determined as 6% with PRKCI; 27% in the assay on PRKCQ; 0% in the assay with PRKD1; 7% in the assay with PRKD2; 0% in the assay on PRKD3; 0% in the assay with PRKG1. Also, the “%Inh” value is on record as 33% in the assay on PRKG2; 0% with PRKR; 17% in the assay on PRKX; 23% in the assay with PRP4; 16% in the assay on PYK2; 0% in the assay with QSK. For the same compound, the “%Inh” value in the assay on RAF1 was 78%; with RET, 100%.

Regarding `COc1ccc(Nc2nccc(N3CCC(NC(=O)c4cccc(C#N)c4)C3)n2)cc1` (stereo not shown) [GSK1379730], the “%Inh” value is listed as 0% in the assay on PLK2; 0% in the assay on PLK3; 0% in the assay with PLK4; 8% in the assay on PRKCD; 0% with PRKCE; 36% in the assay with PRKCH. In addition, the “%Inh” value in the assay with PRKCI was 54%; with PRKCQ, 0%; with PRKD1, 0%; in the assay with PRKD2, 0%; in the assay with PRKD3, 0%; with PRKG1, 12%. Further, the “%Inh” value turned out to be 15% in the assay on PRKG2; 0% with PRKR; 0% in the assay on PRKX; 9% in the assay on PRP4; 18% in the assay on PYK2; 2% in the assay on QSK. Moreover, the “%Inh” value in the assay on RAF1 is given as 0%; in the assay with RET, 28%.

As for `O=C(Nc1n[nH]c2cc(-c3ccco3)ccc12)C1CC1` [SB-737447], the “%Inh” value with PLK2 amounted to 6%; in the assay with PLK3, 8%; in the assay with PLK4, 20%; in the assay with PRKCD, 4%; in the assay with PRKCE, 0%; with PRKCH it was 8%. Further, the “%Inh” value was found to be 29% with PRKCI; 5% with PRKCQ; 0% with PRKD1; 0% in the assay with PRKD2; 0% in the assay with PRKD3; 0% with PRKG1. Moreover, the “%Inh” value in the assay on PRKG2 was 0%; in the assay on PRKR, 0%; with PRKX, 0%; in the assay on PRP4, 13%; in the assay with PYK2 it was 23%; in the assay on QSK, 20%. For the same compound, the “%Inh” value with RAF1 and in the assay with RET was 0% in each case.

These data come from article PMC5540273 (PLoS ONE, 2017).
